Epigenetic derep: epigenetic control regulation, reporter derepression. murine LDR cells, GFP reporter derepression, 30 h. Potency, µM (series often up to 53.9 µM), actives largely listed as activators. 280,000 compounds, 0.2% hits; active means well fitted activation curve with a large enough effect; inconclusive means small, poorly fitted or top-dose-only effect; further: nearly all actives have a fitted effect of over 60% in size
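In this reporter-derepression format, murine cells bearing a silenced integrated CMV-GFP locus incubate with test compound (30 h, 37 C), then are washed and imaged; fluorescent objects of 20–120 um count as induced cells.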
CXXC DNA block: MLL CXXC-DNA interaction inhibition | Q03164 | MLL-CXXC / FITC-HOXA9 DNA fluorescence polarization | Potency, µM (series often up to 115 µM), hits mostly inhibitors | 290,000 compounds, 0.037% hits; active means well fitted inhibition curve with a large enough effect in the polarisation, with a control signal flat, not every such curve was filed as active; inconclusive means small, poorly fitted or top-dose-only effect, or effect the other way, or a change in a side signal; inactive means no such curve, though single readings can be large or run the other way; the % refers to the polarisation
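Steps: dispense CXXC domain solution (7 uM) → pin compounds or unlabeled HOX-A9 DNA control → 5 min ambient → add FLSN-HOX-A9 solution (50 nM) → spin → 30 min ambient → fluorescence polarization. Tris pH 7.5/NaCl/DTT/BSA buffer.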
PINK1 modulator: changes PINK1 expression. PINK1 immunofluorescence, high-content cytometry, 24 h. Potency, µM (top dose mostly 76.6 µM), actives largely listed as activators. 410,000 compounds, 0.2% hits. AID 624263; active means well fitted activation curve with a large enough effect; inconclusive means small, poorly fitted or top-dose-only effect; cell line not stated here; further: nearly all actives have a fitted effect of over 65% in size
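Cells are seeded, rested 12 hours, then given compound at five concentrations or DMSO for 24 hours. After fixation, blocking and antibody staining, PINK1 amount and mitochondrial localization are scored; CCCP serves as control.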
ClpP mod: qHTS Assay for Activators of ClpP | AID 651965, 2013 | 340,000 compounds, 1.9% hits | purified B. subtilis ClpP, FRET peptide cleavage, 20 min | ATP-dependent Clp protease proteolytic subunit (Bacillus subtilis (strain 168)), P80244 | Potency, µM (doses to about 57.5 µM); active means well fitted falling curve with a large enough effect; inconclusive means small, poorly fitted or top-dose-only effect; inactive means no such curve, though single readings can be large or run the other way; further: the source files actives as falling curves though it sought activators and does not explain the sign; nearly all actives have a fitted effect of over 65% in size
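FRET quenching reversal measured ClpP activation: 10 microg/mL B. subtilis ClpP at pH 8 with the FRET-FV decapeptide, read at 430 nm after 320 nm excitation. The 20-min minus 0-min signal was scaled between DMSO/no-enzyme wells and ADEP (5.8 microM final).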
Menin MLL FP TR: displaces Texas Red mutant MLL peptide from human menin; Menin + Texas Red MLL mutant peptide, fluorescence polarization; Potency, µM (top dose mostly 61.6 µM), most hits filed as inhibitors; 270,000 compounds, 0.23% hits; active means well fitted inhibition curve with a large enough effect in the polarisation, with a control signal flat, not every such curve was filed as active; inconclusive means small, poorly fitted or top-dose-only effect, or effect the other way, or a change in a side signal; inactive means no such curve, though single readings can be large or run the other way; the % refers to the polarisation
Target sequence (O00255 whole entry, looked up): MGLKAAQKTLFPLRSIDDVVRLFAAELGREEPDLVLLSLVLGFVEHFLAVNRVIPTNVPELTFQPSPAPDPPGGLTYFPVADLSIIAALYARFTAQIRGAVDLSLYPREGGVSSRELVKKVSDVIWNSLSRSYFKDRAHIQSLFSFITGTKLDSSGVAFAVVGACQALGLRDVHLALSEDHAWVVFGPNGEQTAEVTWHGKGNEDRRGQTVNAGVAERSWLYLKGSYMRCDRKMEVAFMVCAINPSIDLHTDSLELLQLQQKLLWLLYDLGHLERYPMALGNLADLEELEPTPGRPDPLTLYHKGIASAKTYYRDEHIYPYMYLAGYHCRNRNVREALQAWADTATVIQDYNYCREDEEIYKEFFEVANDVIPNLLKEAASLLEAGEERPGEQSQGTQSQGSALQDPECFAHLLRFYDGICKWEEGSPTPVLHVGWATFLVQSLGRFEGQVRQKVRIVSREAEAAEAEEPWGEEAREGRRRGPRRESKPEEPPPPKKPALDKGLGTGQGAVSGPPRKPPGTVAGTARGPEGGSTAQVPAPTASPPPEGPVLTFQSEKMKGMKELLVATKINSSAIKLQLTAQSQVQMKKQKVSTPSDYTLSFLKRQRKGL
Menin-MLL FL inh: displaces fluorescein MLL peptide from human menin. Fluorescence polarization, fluorescein-MLL peptide displacement from menin. AID 1766. FP activity change, % at 61.4 µM. 290,000 tested, under 10 active; active means well fitted curve in the direction sought with a large enough effect in the polarisation, not every such curve was filed as active; inconclusive means small, poorly fitted or top-dose-only effect, or effect the other way, or a change in a side signal; inactive means no such curve, though single readings can be large or run the other way; the % refers to the polarisation
A number is an active result; - = inactive; ? = inconclusive; . = not tested or not shown; [ ] = another dose, or the depositor's remark. Most compounds without a hit are left out; they make up all but 1.9% or so of the library.

SMILES | Epigenetic derep | CXXC DNA block | PINK1 modulator | ClpP mod | Menin MLL FP TR | Menin-MLL FL inh
CCC(NC(=O)Nc1nccs1)(C(F)(F)F)C(F)(F)F | - | - | - | - | - | -
COc1ccc(CNC(=O)c2cnn(-c3nccc(-c4ccco4)n3)c2C)cc1OC | . | . | - | . | . | .
Cc1ccc2c(c1)CN(CCNC(=O)c1cccc(Cn3cccn3)c1)CC(C)O2 (stereo unspecified) | . | . | - | . | . | .
Cc1ccc(C)c2[nH]c(=O)c(C(c3nnnn3C3CCCC3)N3CCOCC3)cc12 (stereo unspecified) | - | - | - | 25.1µM | - | -
CCCOc1ccccc1NC(=O)/C=C/c1ccc(OC)c(S(=O)(=O)N2CCOCC2)c1 | . | . | - | - | . | .
Cn1c(=O)c2nc(Cl)c(-c3ccccc3)nc2n(C)c1=O | - | - | - | 25µM | - | -
CCN(CC(=O)NCc1cccs1)C(=O)c1cccc(S(=O)(=O)Nc2ccccc2Cl)c1 | . | . | - | 35.5µM | . | .
CC(O)(COc1ccccc1)c1ccc2c(c1)CN(Cc1cccc3cccnc13)CCO2 (stereo unspecified) | . | . | - | . | . | .
O=C(OCC(=O)N1CCOCC1)c1cccc(F)c1 | . | - | - | . | - | -
CC(=O)Oc1ccc2ccccc2c1C(NC(=O)Cc1ccccc1)c1ccc(Cl)cc1 (stereo unspecified) | - | - | 14µM | - | - | -
COc1ccnc(NCc2cccnc2)c1C#N | - | - | - | 31.6µM | - | -
CCOC(=O)c1ccc(-c2ccc(CO)o2)cc1 | - | - | - | 0.708µM | - | -
O=CN1CCN(C2CC(=O)N(c3ccc(Br)cc3)C2=O)CC1 (stereo unspecified) | - | - | - | 35µM | - | -
Cc1cc(NCCC(C)C)n2nc(C)c(-c3ccccc3)c2n1 | - | - | - | 28µM | - | -
Cc1cn2c(=O)c(S(=O)(=O)NC(C)c3ccccc3)c(C)nc2s1 (stereo unspecified) | - | . | - | 31.6µM | . | .
COc1cc(=O)n2c(c1C(=O)NCc1ccc3c(c1)OCO3)CCN(C(=O)c1ccccc1F)CC2 | . | . | - | . | . | .
Cc1oc2c(CN3CCOCC3)c(O)ccc2c(=O)c1-c1ccccc1 | - | - | . | 28.2µM | - | -
O=C(c1ccc2nc3ccc(Cl)cc3c(=O)n2c1)N1CCOCC1 | - | - | - | 16µM | - | -
CN1CCc2c(sc3nc(SCC(=O)N4CCOCC4)nc(N)c23)C1 | - | - | - | ? | - | -
CC(C)N(Cc1ccccc1)C(C)C (tested in a mixture with another compound) | . | . | . | . | - | -
CSc1nc(C(=O)NCc2nc(-c3cccc(NC(=O)c4ccc(C)s4)c3)oc2C)cs1 | . | . | - | . | . | .
CCCCn1c(NS(=O)(=O)c2ccccc2)c(S(=O)(=O)c2ccc(C)cc2)c2nc3ccccc3nc21 | - | - | ? | 16µM | ? | -
CCc1ccc(-c2cc(C(=O)N/N=C/c3ccccn3)[nH]n2)cc1 | - | - | - | . | - | -
COc1cccc(CNC(=O)c2c[nH]n3c(=O)c(Cl)c(C)nc23)c1 | - | - | - | ? | ? | -
CCN1C(=O)C(CC(=O)NC)N(NC(=O)c2ccccc2)C1=S (stereo unspecified) | - | - | - | 25.1µM | - | -
SMILES | Epigenetic derep | CXXC DNA block | PINK1 modulator | ClpP mod | Menin MLL FP TR | Menin-MLL FL inh
O=C(OCC(=O)c1c[nH]c2ccccc12)c1cc2ccccc2cc1O | - | - | ? | 20µM | ? | -
N/C(=N/OC(=O)c1ccccc1F)c1nonc1N | - | - | - | - | - | -
CCOC(=O)C1=C(C)OC(N)=C(C#N)C1c1cc2cc(C)ccc2nc1N1CCCCC1 (stereo unspecified) | - | - | - | 28.2µM | - | ?
Cc1ccn2c(NC3CCCCC3)c(-c3cccc(SC4CCCCC4)c3)nc2c1 | . | . | 20µM | ? | . | .
O=C(NCc1nnc2n1CCN(Cc1cc(F)cc(F)c1)CC2)c1cccc(F)c1 | . | . | - | . | . | .
CCOc1ccc(-c2nc(C#N)c(NCC(C)C)o2)cc1 | - | - | . | 40µM | - | -
CN1CCN(c2cc(-c3ccc4ccccc4c3)nc3ccnn23)CC1 | . | . | 45µM | - | . | .
